# The campaign covered roughly 3,200 compounds. About 2,600 (81%) were called active. So high a share suggests a set chosen from earlier hits. These entries were drawn from the full list. Unmarked numbers belong to inactive results.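 Rule for the calls: active = activation above the all-compound mean plus 3 SD, ignoring values outside control-based bounds (cut at about 4.8% in these data); inactive = the rest.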
# Assay: apparent activators from fluorescence artefacts, no enzyme – biochemical, fluorescence intensity, high throughput, artefact control for kallikrein-7 zymogen activator project (AID 686952);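 note: value is the 4 h activation minus the activation read at time zero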
# Conditions: EDANS-DABCYL substrate fluorescence interference, 4 h, at 7 µM, hits give high values, solvent 0%, active enzyme control 100%
row,SMILES,activation
1,CCN(CC)CCCC(C)n1c2nc(=O)[nH]c(=O)c-2nc2cc(Cl)ccc21 (configuration not stated),69.7% (active)
2,CCOc1ccc(-n2c(SCC(=O)Nc3cc(C)c(NC(=O)c4ccccc4)cc3OC)nnc2-c2cccs2)cc1,19.4% (active)
3,CCOC(=O)c1[nH]c2ccc(OC)cc2c1NC(=O)CCN1CCN(Cc2ccccc2)CC1,-3.59%
4,O=C(Oc1c(-c2ccco2)oc2ccccc2c1=O)c1cccnc1,18.8% (active)
5,CC1(C)Oc2ccc3ccc(=O)oc3c2/C(=N/O)C1=O,84.6% (active)
6,CC1CCCN(C(=O)c2cc(-c3ccco3)nc3ccccc23)C1 (configuration not stated),35.5% (active)
7,O=c1c(-c2ccccc2)coc2c(CN3CCOCC3)c(O)ccc12,15.3% (active)
8,CN(C(=O)c1ccccn1)c1nnc(-c2ccccn2)s1,85.1% (active)
9,CCCc1cc(=O)oc2c(C)c(O)c(CN3CCCCC3)cc12,68.1% (active)
10,C=CCn1c(N)c(S(=O)(=O)c2cccs2)c2nc3ccccc3nc21,-4.5%
11,C[C@@H]1C(c2ccc(F)cc2)=NN(c2ccc(Br)cc2)[C@H]1C(=O)N1CCOC1=O,26.5% (active)
12,COc1cc(/C=C/C(=O)Nc2ccc(OC)c(S(=O)(=O)N3CCOCC3)c2)ccc1OCC#N,93.1% (active)
13,CC(=O)Oc1ccc2c(C)c(CC(C)O)c(=O)oc2c1 (configuration not stated),80% (active)
14,O=C(O)c1ccc2c(c1)C(=O)N(c1ccc(/C=C/C(=O)c3ccccc3)cc1)C2=O,722% (active)
15,CN(C(=O)COc1ccccc1)c1nnc(-c2ccncc2)s1,107% (active)
16,CNc1cncc(-c2cccc(C(=O)N3CCOCC3)c2)n1,37.5% (active)
17,Cc1cccn2c(=O)c3cc(C(=O)NCCN4CCOCC4)c(=N)n(Cc4cccnc4)c3nc12,18.1% (active)
18,FC(F)(F)Oc1ccc(-c2cn3cccnc3n2)cc1,36.4% (active)
19,CCCN(CC(=O)NC(=O)NC1CCCCC1)CC(=O)Nc1cc(Cl)ccc1Cl,4.93% (active)
20,CCc1nc(Nc2ccc(NC(C)=O)cc2)c2oc3ccccc3c2n1,218% (active)
21,COC(=O)c1c(C)c(C)nc(N)c1C#N,63.7% (active)

row,SMILES,activation
1,COCc1cc(=O)[nH]c2cc(NC(=O)C(F)(F)F)c(C)cc12,232% (active)
2,Cc1nc2ccc(N)nc2nc1C,59.7% (active)
3,Cc1cc(C)c2c(n1)nn1c(-n3ccnc3)cc(C)nc21,44.4% (active)
4,Cc1cc(=O)oc2c3c(cc(OCC(=O)NCCC(=O)N[C@@H](C)C(=O)O)c12)OC(C)(C)CC3,65.1% (active)
5,Cc1ccc(C2Nc3ccccc3C(=O)N2CCN2CCNC2=O)cc1 (configuration not stated),19.4% (active)
6,COc1cc2c(cc1OC)CC1(CCCCC1)N=C2,44.6% (active)
7,O=c1oc2cc(O)ccc2cc1-c1ccc(F)cc1,80.8% (active)
8,CCc1ccc(-c2cc(C(=O)NCc3ccco3)c3ccccc3n2)s1,73.9% (active)
9,CC(C)Cc1nc(Nc2ccc(S(=O)(=O)N3CCCC3)cc2)c2nnn(Cc3ccccc3)c2n1,38.6% (active)
10,O=C(O)c1cccnc1Sc1ncnc2sc3c(c12)CCC3,15.9% (active)
11,Cc1cc(C)c2nc3nc(C)cc(C)c3c(N)c2c1,70.4% (active)
12,COC(=O)C1=NN(c2ccccc2)C2C(=O)N(c3ccccc3OC)C(=O)C12 (configuration not stated),14.9% (active)
13,CCN1CCN(C(=O)Cn2nc(C)n3c(cc4c(OC)cccc43)c2=O)CC1,29.8% (active)
14,CCCCCC(=O)Nc1ccc(-c2cn3cccnc3n2)cc1,28.5% (active)
15,COc1ccc2c(c1)CCc1cn3ncc(C#N)c3nc1-2,-65.2%
16,CN(C)CCN1CCN(c2cc(-c3cccc(Cl)c3)nc3ccnn23)CC1,-1.14%
17,Cc1c(C)c2c(OCC(=O)NCCCO)cc3c(c2oc1=O)CCC(C)(C)O3,55.7% (active)
18,CNc1cncc(-c2ccc(NS(C)(=O)=O)cc2)n1,46.5% (active)
19,CNC(=O)COC(=O)c1cc(-c2ccc(OC)cc2)nc2ccccc12,97.4% (active)
20,Cc1cc(N2CCOCC2)nc2ccc(NC(=S)N3CCN(Cc4ccccc4)CC3)cc12,12.7% (active)
21,O=C(OC1CCOC1=O)c1ccc(-c2nc3ccccc3s2)s1 (configuration not stated),13.6% (active)

# Source: PubChem BioAssay AID686952 (The Scripps Research Institute Molecular Screening Center, 2013)
